The panel holds about 83,000 compounds, 20% with a hit somewhere; the sample as a whole holds those more often.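 In brief: 96-well plates, 48 h treatment, single concentration, percent growth endpoint.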 A number with no mark means an inactive call. The calls were made as follows: active = growth percent below 10; inactive = the rest.

The test system of this experiment is HL-60(TB) leukemia. Kind of experiment: NCI-60 one-dose screen, 48 h (100 = growth as untreated, 0 = no growth, -100 = all killed). Conditions: 10 µM unless noted.
In the case of `COc1ccc(C2CC(c3ccc4ccccc4c3)=NN2c2nc(O)c(C3=c4cc(OC)ccc4=NC3=O)s2)cc1` (stereo not drawn), the growth is 36.2%. With `CCCCNc1ccc2c3c1cccc3c(=O)n1c3ccccc3nc21` the figure was 63.4%; with `COc1ccc(/C(=C\c2ccccc2)C(=O)O)cc1OC`, 112%.

(Values after PubChem BioAssay (NCI).)
